Only some compounds are listed: those with a hit (about 21% of all), similar ones and a draw of the others.
DRD3 agonist = activates the human D3 dopamine receptor; P35462; D3R DiscoveRx beta-arrestin cells, luminescence, 90 min; max activation, %; actives 0.58% (n = 410,000); in the data active = max activation above about 30%
Target sequence (P35462 whole entry, looked up): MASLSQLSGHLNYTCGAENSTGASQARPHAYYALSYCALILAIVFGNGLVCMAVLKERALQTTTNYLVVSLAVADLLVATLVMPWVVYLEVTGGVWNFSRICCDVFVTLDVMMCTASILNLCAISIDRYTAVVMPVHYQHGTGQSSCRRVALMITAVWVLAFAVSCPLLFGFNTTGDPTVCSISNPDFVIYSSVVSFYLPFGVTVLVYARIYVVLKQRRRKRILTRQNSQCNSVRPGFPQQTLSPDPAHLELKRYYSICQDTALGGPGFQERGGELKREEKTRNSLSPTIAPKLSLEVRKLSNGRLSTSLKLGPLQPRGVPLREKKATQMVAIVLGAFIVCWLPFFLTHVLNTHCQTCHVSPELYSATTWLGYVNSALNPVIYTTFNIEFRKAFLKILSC
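Cells at 1500/well, incubated overnight, then treated with pinned compounds (dopamine as control) for 90 min at 37 degrees C. DiscoveRx reagent added for 30 - 60 minutes at room temperature; luminescence read.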
TDP1 cell CPT = growth inhibition of DT40 Tdp1-/-;hTDP1 cells with camptothecin (screen for TDP1 inhibitors). AID 686979. Potency, µM (highest dose often 46.2 µM), actives largely listed as inhibitors. chicken DT40 Tdp1-/-;hTDP1 cells + 20 nM CPT, ATP luminescence, 48 h. actives 12% (n = 420,000); note: nearly all actives have a fitted effect of over 55% in size
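Cell growth measured by CellTiter-Glo luminescence after a minimum 48 h, 37 C compound exposure with 20 nM CPT in Tdp1-knockout DT40 cells stably expressing hTDP1, seeded 400/well; qHTS titration format.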
ClpP mod = qHTS Assay for Activators of ClpP. actives 1.9% (n = 340,000). Potency, µM (top dose mostly 57.5 µM). purified B. subtilis ClpP, FRET peptide cleavage, 20 min. AID 651965, 2013. ATP-dependent Clp protease proteolytic subunit (Bacillus subtilis (strain 168)), P80244; active = well fitted falling curve with a large enough effect; inconclusive = small, poorly fitted or top-dose-only effect; inactive = no such curve, though single readings can be large or run the other way; note: the source files actives as falling curves though it sought activators and does not explain the sign; nearly all actives have a fitted effect of over 65% in size
Target sequence (P80244 whole entry, looked up): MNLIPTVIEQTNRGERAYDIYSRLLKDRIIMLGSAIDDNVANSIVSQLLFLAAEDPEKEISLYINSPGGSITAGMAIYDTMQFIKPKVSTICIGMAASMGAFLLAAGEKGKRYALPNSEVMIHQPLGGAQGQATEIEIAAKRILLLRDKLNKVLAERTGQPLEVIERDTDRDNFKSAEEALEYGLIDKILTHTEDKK
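Purified B. subtilis ClpP, 10 microg/mL final in Tris/HCl pH8 with KCl, BSA, glycerol and Tween-20, cleaved an Abz/nitrotyrosine-quenched decapeptide. Fluorescence (ex 320, em 430) was read at 0 and 20 min at room temperature. Delta was normalized to 5.8 microM ADEP and DMSO/no-enzyme controls.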
TDP1 cell noCPT = qHTS for Inhibitors of human tyrosyl-DNA phosphodiesterase 1 (TDP1): qHTS in cells in absence of CPT; DT40 Tdp1-/- hTDP1 cells, no CPT, ATP luminescence, 48 h; Potency, µM (highest dose often 46.2 µM), actives largely listed as inhibitors; actives 15% (n = 420,000); note: nearly all actives have a fitted effect of over 55% in size
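Camptothecin absent (DMSO only). Human TDP1-complemented DT40 knockout cells, 400 cells/well, 37 °C for minimum 48 hr; ATP measured via CellTiter-Glo, 30 min dark incubation, luminescence.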
IL-1B inflam inh = blocks inflammasome-driven IL-1 beta release; THP-1 LPS/ATP IL-1B secretion, AlphaLISA, 16 h; hits give low values; activity change, % at 57.5 µM; actives 4.7% (n = 360,000); in the data active = activity change below about -50%; inconclusive = mostly about -30% to -49%
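Secreted IL-1B measured by AlphaLISA bead assay after 16 h compound exposure of THP-1 cells; compounds (final up to 57.5 uM) added 1 h before LPS (250 ng/mL) and ATP (1.25 mM) stimulation; lower signal means less secretion.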
D3 antag = D3 dopamine receptor (human) antagonism. P35462. D3R cells, DiscoveRx beta-arrestin luminescence, antagonist mode; hits give low values. max response, negative = inhibition, %. actives 2.5% (n = 360,000). AID 652054; in the data active = max response below about -50%; inconclusive = no clear call, values can overlap the other calls
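Cells expressing the human receptor were seeded at 1500 cells/well, incubated overnight at 37 degrees C in 5% CO2, then exposed to library compounds with dopamine controls for 90 minutes at 37 degrees C before luminescent detection.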
Large screens that a line does not name were inactive. Unless noted, calls come from the whole dose curve; as a rule, active = well fitted inhibition curve with a large enough effect; inconclusive = small, poorly fitted or top-dose-only effect; inactive = flat fitted curve, though single readings scatter.

Cc1ccc(Cn2nnc(C(=O)Nc3cccc(C)c3C)c2N)cc1	TDP1 cell CPT inconclusive, TDP1 cell noCPT 21µM
O=C(O)c1ccc(-n2nc(-c3ccccc3O)nc2-c2ccccc2O)cc1	TDP1 cell CPT inconclusive, TDP1 cell noCPT 21µM (no result: ClpP mod, IL-1B inflam inh, D3 antag)
O=C(NCc1ccccc1)c1onc(CS(=O)(=O)c2ccccn2)c1C(=O)NCc1ccccc1	TDP1 cell CPT inconclusive, TDP1 cell noCPT inconclusive
COc1ccc(N(CC(=O)NCCc2cccc(C)c2)S(=O)(=O)c2c(C)nn(C)c2C)cc1	TDP1 cell CPT inconclusive, TDP1 cell noCPT inconclusive (no result: IL-1B inflam inh, D3 antag)
O=c1[nH]c(Cc2ccc(F)cc2)nc2scc(-c3ccc(F)cc3)c12	TDP1 cell CPT 13µM, TDP1 cell noCPT 25.9µM
CCN(CC(=O)Nc1ccccc1C(=O)Nc1ccccc1)Cc1nc2ccccc2c(=O)[nH]1	none (no result: ClpP mod)
CC(C)(C)C1CCC(C(=O)OCC(=O)N2CCN(C(=O)c3ccco3)CC2)CC1 (stereo not drawn)	TDP1 cell CPT inconclusive (no result: ClpP mod)
CC1CC(C)CN(S(=O)(=O)c2ccc(C(C)(C)C)cc2)C1 (stereo not drawn)	TDP1 cell CPT inconclusive, TDP1 cell noCPT inconclusive
N#CC1=C2SCN(C3CCCCC3)CN2C(=O)CC1c1c(F)cccc1Cl (stereo not drawn)	TDP1 cell CPT inconclusive, TDP1 cell noCPT inconclusive (no result: IL-1B inflam inh, D3 antag)
Cc1cccc2cc(CN(Cc3ccco3)C(=O)c3ccco3)c(=O)[nH]c12	none (no result: ClpP mod)
Cc1ccc(NC(=O)CN2C(=O)CCc3ccccc32)cc1C	TDP1 cell CPT inconclusive, TDP1 cell noCPT inconclusive (no result: IL-1B inflam inh, D3 antag)
CC(=O)N1CCN(C(=O)c2ccccc2NS(=O)(=O)c2ccc(F)cc2)CC1	none
Cc1ccc(S(=O)(=O)N(C(=O)c2ccncc2)c2ccc(OC(=O)c3ccncc3)c3ccccc23)c(C)c1	TDP1 cell CPT 4.61µM, TDP1 cell noCPT 3.66µM
N#CC1C(=O)c2ccccc2C1c1ccccc1 (stereo not drawn)	TDP1 cell CPT inconclusive, TDP1 cell noCPT inconclusive, IL-1B inflam inh -103.7
COc1ccccc1C(=O)Nc1nnc([C@@H]2C[C@H](O)[C@@H](CO)O2)s1	none
CC(CCc1ccccc1)NC(=O)CN(C)Cc1ccccc1F (stereo not drawn)	DRD3 agonist 41, TDP1 cell CPT inconclusive, TDP1 cell noCPT inconclusive, IL-1B inflam inh -74
O=[N+]([O-])c1ccc(OCCCCN2CCCCC2)cc1	D3 antag -58
COc1ccc(CN(C)CC(=O)Nc2ccc(Cl)cc2F)c(OC)c1	TDP1 cell CPT inconclusive, TDP1 cell noCPT inconclusive
COc1nnc(-c2ccc(N3CCCCC3)c(NC(=O)c3ccc(C)cc3)c2)c2ccccc12	none (no result: IL-1B inflam inh, D3 antag)
O=C(NC(c1ccccc1)c1ccc2ccccc2n1)C1CCN(Cc2ccc(Oc3ccccc3)cc2)CC1 (stereo not drawn)	TDP1 cell CPT inconclusive, TDP1 cell noCPT inconclusive, IL-1B inflam inh inconclusive, D3 antag inconclusive
CCN1CCN(C(=O)c2cccc(OC3CCN(S(=O)(=O)N(C)C)CC3)c2)CC1	none
CCOc1cc(S(=O)(=O)N(Cc2ccccc2)Cc2ccccc2)c(OCC)cc1-n1cnnn1	TDP1 cell CPT inconclusive, ClpP mod 28µM, D3 antag -63
COc1ccc(Oc2ncc3nc(-c4ccc(Cl)cc4)c(=O)n(C[C@H]4CCCO4)c3n2)cc1	TDP1 cell noCPT inconclusive (no result: DRD3 agonist, ClpP mod, IL-1B inflam inh, D3 antag)
C=CCn1c(SCC(=O)c2[nH]c(C)c(C(=O)OC)c2C)nc2scc(-c3ccc(OC)c(OC)c3)c2c1=O	TDP1 cell CPT 16µM, ClpP mod inconclusive, TDP1 cell noCPT 8.2µM
Cc1cc(-c2ccc(C)c(S(=O)(=O)NCCCN3CCN(c4ccccc4)CC3)c2)on1	TDP1 cell CPT inconclusive, TDP1 cell noCPT 23µM, D3 antag inconclusive
Cc1c(C(=O)Nc2ccc(Br)cc2F)oc2ccc(S(=O)(=O)N3CCC4(CC3)OCCO4)cc12	TDP1 cell noCPT inconclusive (no result: IL-1B inflam inh, D3 antag)
Fc1ccc(CCNc2ncnc3[nH]ncc23)cc1	TDP1 cell CPT inconclusive, TDP1 cell noCPT 16µM
CCOc1ccccc1CNCc1ccc(C(=O)O)cc1	none (no result: ClpP mod)
COC(=O)[C@H]1C[C@H](OC(=O)NCc2ccccc2F)[C@@]2(O)CN(S(=O)(=O)c3ccc(C)cc3)CC2[C@H]1C(=O)OC (stereo partly drawn)	TDP1 cell CPT inconclusive, TDP1 cell noCPT 23µM
COc1ccc(N(CC(=O)Nc2cc(C)ccc2OC)S(=O)(=O)c2c(C)noc2C)cc1	TDP1 cell CPT 23µM, TDP1 cell noCPT inconclusive
O=c1[nH]c(Cc2cccs2)nc2scc(-c3ccc(Cl)cc3)c12	TDP1 cell CPT 13µM (no result: ClpP mod)
